This assay is described as follows: M. tuberculosis growth inhibition, HTS (AID 1259417).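 Also: bacteria grown with compound for 5 days at 37 °C.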 Particulars: stronger effect = higher value, concentration not given here.
Where [1] appears, read: M. tuberculosis DsRed fluorescence growth inhibition.
Where [2] appears, read: M. tuberculosis growth inhibition.

The campaign covered roughly 1,100 compounds. About 760 (69%) were called active. No rule for the calls is given here. So high a share suggests a set chosen from earlier hits. Some of the results follow.

For orientation: inhibition means the drop in the measured response relative to a control, in per cent.

`CCCOc1ccccc1-c1nc(SCC(=O)OCC)n[nH]1`: the inhibition reads like this: under setting [1], 2.36% (active); under setting [2], 37.9%.
For `CC1CCN(C(=O)COC(=O)c2cc3ccccc3cc2O)CC1` the same measures were 75.2% (active) and 96%.
For `O=S1(=O)C=CC2ON=C(c3ccc(C(F)(F)F)cc3)C21` (stereo unspecified) the same measures were 99.5% (active) and 96.8%.
With `Cc1cccc(-c2nsc(SCC(=O)NCC3CCCO3)n2)c1` (stereo unspecified), the inhibition under setting [1] is 94.3% (active) and the inhibition under setting [2] was 76.8%.
On to `CN(C)c1ccc(NC(=O)c2ccncc2)cc1`, for which the inhibition under setting [1] was 98% (active) and the inhibition under setting [2] came out at 100%.
For the compound `CC(C)=CCN1CCN(CCC2=C(C)CCCC2(C)C)CC1CCO` (stereo unspecified), the inhibition under setting [1] is -2.34% (inactive) and the inhibition under setting [2] is -26.9%.
As for `CCOC(=O)COc1ccc2c(c1)c(C(=O)OCC)c(C)n2CC`, the inhibition was 51.2% (active) under setting [1] and 69.6% under setting [2].
For `Cc1cc(Nc2ccc(C)c(C)c2)n2ncc(-c3ccccc3)c2n1` the same measures were 5.96% (active) and 38.3%.
For `Cc1cc(C)c2c(c1)c(-c1ccccc1)c(-c1ccccc1)n2CC(O)CN1CCN(CCO)CC1` (stereo unspecified) the same measures were 48.4% (active) and 39.3%.
In the case of `O=C(OCC#CCSc1nnc(-c2ccc([N+](=O)[O-])cc2)o1)c1cccs1`, the inhibition under setting [1] is 65.7% (active) and the inhibition under setting [2] is 72.9%.
For `Cc1ccccc1C(=O)Nc1sc2c(c1C(=O)N1CCN(Cc3ccccc3)CC1)CCCCC2` the same measures were -0.558% (inactive) and -12.1%.
Turning to `N#Cc1ccc(NC(=O)CSc2ccc(Br)cc2)cc1`, the inhibition is, setting by setting: under setting [1], 8.52% (active); under setting [2], 46.8%.
For `O=C(Nc1nnc(-c2ccc(F)cc2)o1)c1ccc(Br)s1` the same measures were 66.4% (active) and 78.5%.
For `Cc1cccc(-n2c(N)cc(=O)nc2SCC(=O)Nc2nc(-c3ccccc3)cs2)c1` the same measures were -2.92% (inactive) and -16.5%.
For `CC1(C)C=Cc2c(nc3ccccc3c2NCc2ccccc2)C1` the same measures were 16.7% (active) and 35.8%.
Consider `O=C(CCNc1ccc(Cl)c(C(F)(F)F)c1)c1cccs1`, for which the inhibition is 10.9% (active) under setting [1] and 35.4% under setting [2].
For `O=C(Oc1ccccc1Cl)c1ccc(N2CCOCC2)c([N+](=O)[O-])c1` the same measures were 0.0336% (inactive) and 13.4%.
For `O=C(CCc1ccccc1)Nc1nnc(-c2ccc(Cl)s2)o1` the same measures were 10% (inactive) and 26.7%.
For `COc1ccc(-c2nc(NC(=O)c3ccccc3)n[nH]2)cc1OC` the same measures were 97.2% (active) and 96.7%.
For the compound `COC(=O)CSc1nnc(NC(=O)c2ccc(C(C)(C)C)cc2)s1`, the inhibition under setting [1] was 99.1% (active) and the inhibition under setting [2] is 98.3%.
For `Cc1nc2cc(C(=O)OCC(=O)NC34CC5CC(CC(C5)C3)C4)ccc2n1-c1ccccc1` the same measures were -4.71% (inactive) and -17.2%.
Regarding `CCOC(=O)c1c(-c2ccc(OC)c(OC)c2)csc1NC(=O)c1cccc(OC)c1OC`, the inhibition by setting is: under setting [1], 4.18% (inactive); under setting [2], -8.63%.
For `Cc1ccc(Cc2ccc(C(=O)Nc3ccc(C)c(C)c3)o2)cc1` the same measures were 99.7% (active) and 99.7%.
For `CC(=N/N=C1\NC(=O)C(Cc2ccc(Cl)cc2)S1)c1ccc(F)cc1` (stereo unspecified) the same measures were 5% (inactive) and -11.9%.
For `Nc1c(C(=O)Nc2ccc(Br)cc2)sc2nc3c(c(-c4cccs4)c12)CCCC3` the same measures were 5.67% (inactive) and -16.7%.
Consider `COc1ccc(-c2nsc(SCC(=O)NCC3CCCO3)n2)cc1` (stereo unspecified), for which the inhibition under setting [1] was 95.7% (active) and the inhibition under setting [2] came to 76.1%.
For `Cc1cccc(Nc2nc(N)nc(CN3CCN(c4cccc(Cl)c4)CC3)n2)c1` the same measures were 33.7% (active) and 47.4%.
For `O=C(Nc1ccc(S(=O)(=O)N2CCC(c3nc4ccccc4[nH]3)CC2)cc1)c1cccc(Cl)c1` the same measures were 0.997% (inactive) and -16%.
For `COc1ccc(C2(C(=O)Nc3ccc(Br)cc3)CCCC2)cc1`, the inhibition was 63.2% (active) under setting [1] and 81.4% under setting [2].
In the case of `Cc1ccc(NC(=O)C(C)NS(=O)(=O)c2ccc(Cl)cc2)cc1Cl` (stereo unspecified), the inhibition runs as follows: under setting [1], 2.64% (inactive); under setting [2], -8.36%.
In the case of `CCC(C)(C)c1ccc(OCCCn2ccnc2)cc1`, the inhibition under setting [1] is 100% (active) and the inhibition under setting [2] was 99.6%.
With `CCCCNC(=O)COC(=O)c1cc(Br)ccc1Cl`, the inhibition was 11.3% (active) under setting [1] and 63.4% under setting [2].
Regarding `Cc1ccc(OCC(O)CN2CCN(CC(O)COc3ccc(C)cc3C)CC2)c(C)c1` (stereo unspecified), the inhibition under setting [1] was 6.73% (active) and the inhibition under setting [2] was 45.2%.
For `O=c1cnnc(NN=Cc2cc(Br)ccc2O)[nH]1` the same measures were 100% (active) and 98.8%.
`O=C(Nc1ccc(Cl)c(C(F)(F)F)c1)c1csc2c1CCCC2`: the inhibition under setting [1] was 1.18% (inactive) and the inhibition under setting [2] is -27.8%.
As to `COc1ccc(C(=O)CCN2CCCC(C)C2)cc1` (stereo unspecified), the inhibition by setting is: under setting [1], 13.2% (inactive); under setting [2], 13.2%.
`O=C(Oc1cccc2cccnc12)c1ccc(S(=O)(=O)N2CCCCC2)cc1`: the inhibition reads like this: under setting [1], 99.4% (active); under setting [2], 100%.
For `O=C(c1ccco1)N(CCCn1ccnc1)c1nc2ccc(Cl)cc2s1` the same measures were 97.8% (active) and 99.1%.
As to `Cc1ccc(C)c(-c2nnc(NC(=O)c3cccc4ccccc34)o2)c1`, the inhibition is -3.96% (inactive) under setting [1] and -5.52% under setting [2].
For `CC1=CC(C)(C)Nc2ccc(OC(=O)c3cccs3)cc21` the same measures were 49.6% (active) and 74.6%.
For `Cc1cccc(C(=O)Nc2nc3ccccc3[nH]2)c1` the same measures were 36.9% (active) and 35.3%.
For `CC(C)(C)c1ccc(C(=O)Nc2ccc(S(=O)(=O)Nc3nccs3)cc2)cc1Br` the same measures were 1.5% (inactive) and -12.7%.
Consider `Cc1ccccc1C(=O)Nc1sc(Cc2ccccc2)c(C)c1C(N)=O`, for which the inhibition was -2.04% (inactive) under setting [1] and -9.31% under setting [2].

These data come from PubChem BioAssay AID1259417 (TB Discovery Research, Infectious Disease Research Institute, 2018).
